Common to all, as to format: functional
The subject of assay [1] is Plasmodium falciparum. As to the kind of experiment: GSK_TCMDC: Inhibition of Plasmodium falciparum 3D7 in whole red blood cells, using parasite LDH activity as an index of growth. Test compounds present at 2uM.
The test system of assay [2] is Plasmodium falciparum. Briefly: GSK_TCMDC: Inhibition of Plasmodium falciparum Dd2 in whole red blood cells, using parasite LDH activity as an index of growth. Test compounds present at 2uM.
In a further assay the test system is HepG2. Briefly: GSK_TCMDC: Percent inhibition of human HepG2 cell line. Test compounds present at 10uM.

As to `O=C1CCCC1Sc1nc2ccccc2c(=O)n1-c1ccc(Cl)c(Cl)c1` (centres undefined), the Inhibition with Plasmodium falciparum [1] worked out at 97%; with Plasmodium falciparum [2], 42%; in the assay with HepG2 it was 10%.

`COc1ccc(-c2cnc3[nH]cc(-c4ccc(CCC(=O)O)cc4)c3c2)cn1.O=C(O)C(F)(F)F`: the Inhibition with Plasmodium falciparum [1] worked out at 98%; in the assay on Plasmodium falciparum [2], 95%; with HepG2 it was 25%.

As to `Cl.c1ccc(Oc2ccc(Nc3nncc4ccccc34)cc2)cc1`, the results for the Inhibition with Plasmodium falciparum [1], in the assay with Plasmodium falciparum [2] and with HepG2 were 86%, 82% and 20%, respectively.

For the compound `CN1CCc2cc(O)c(NS(=O)(=O)c3ccc(-c4ccc(Cl)cc4)cc3)cc2CC1.Cl`, the Inhibition in the assay with Plasmodium falciparum [1] was determined as 100%; with Plasmodium falciparum [2] it was 3%; with HepG2, 7%.

Turning to `Brc1cc(Br)c2c(c1)C(NCCCNc1nc3ncccc3[nH]1)CCN2.O=C(O)CCC(=O)O` (centres undefined), the Inhibition was 99% in the assay with Plasmodium falciparum [1], 83% in the assay on Plasmodium falciparum [2] and 5% in the assay with HepG2.

On to `COc1cccc(-c2cc(C(F)(F)F)n3ncc(C(=O)Nc4cc(C)ccc4O)c3n2)c1`, for which the values for the Inhibition with Plasmodium falciparum [1], with Plasmodium falciparum [2] and in the assay with HepG2 were 98%, 99% and 0%, respectively.

In the case of `O=C(Nc1ccc(OC2CCN(Cc3ccccc3)C2)c(Cl)c1)c1ccsc1.O=C(O)C(F)(F)F` (centres undefined), the Inhibition came out at 93% with Plasmodium falciparum [1], 75% in the assay with Plasmodium falciparum [2] and 12% with HepG2.

In the case of `OC(c1cccc2ccccc12)C1CN(CCc2ccccc2)CCC1(O)c1ccccc1` (centres undefined), the figures for the Inhibition in the assay on Plasmodium falciparum [1], with Plasmodium falciparum [2] and with HepG2 were 99%, 100% and 0%, respectively.

For the compound `COc1ccc(-c2onc(C(F)(F)F)c2-c2ccc(Br)cc2)c(O)c1`, the Inhibition stood at 99% with Plasmodium falciparum [1], 77% in the assay with Plasmodium falciparum [2] and 7% in the assay with HepG2.

In the case of `CNCc1cccc(-c2ccc3ccnc(N)c3c2)c1`, the Inhibition in the assay on Plasmodium falciparum [1] was found to be 100%; in the assay with Plasmodium falciparum [2] it was 98%; in the assay on HepG2, 20%.

As to `COc1ccc(Cl)cc1N1CCN(CCCNC(=O)c2ccc(-c3nc4cnccc4[nH]3)c(Br)c2)CC1`, the values for the Inhibition with Plasmodium falciparum [1], with Plasmodium falciparum [2] and in the assay with HepG2 were 86%, 15% and 5%, respectively.

On to `Cc1nc(-c2cccc(C(F)(F)F)c2)n2nc(Nc3ccc(OCCN4CCCC4)cc3)ncc12`, for which the figures for the Inhibition in the assay on Plasmodium falciparum [1], with Plasmodium falciparum [2] and in the assay with HepG2 were 99%, 29% and 30%, respectively.

As for `COc1ccc(CNC2CCN(C)CC2)cc1-c1ccc(S(=O)(=O)NCCc2ccccn2)c(C)c1.O=C(O)C(F)(F)F`, the Inhibition with Plasmodium falciparum [1] was 96%; in the assay on Plasmodium falciparum [2], 91%; in the assay with HepG2, 7%.

Regarding `O=C(/C=C/c1ccc(Cl)c(Cl)c1)N1CCC(CN2CCC(c3c[nH]c4ccncc34)CC2)CC1`, the Inhibition in the assay with Plasmodium falciparum [1] came to 100%; with Plasmodium falciparum [2] it was 72%; with HepG2, 44%.

As to `Fc1ccc2[nH]c(-c3ccc(-c4ccc(CNCCc5cccnc5)cc4)s3)nc2c1.O=C(O)C(F)(F)F`, the Inhibition worked out at 100% with Plasmodium falciparum [1], 99% with Plasmodium falciparum [2] and 40% with HepG2.

For `CCCNCc1ccc(-c2ccc(CN(Cc3cnc(C)cn3)C(=O)CC#N)cc2)nc1.O=C(O)C(F)(F)F`, the Inhibition with Plasmodium falciparum [1] is on record as 92%; with Plasmodium falciparum [2], 0%; with HepG2, 4%.

As to `Cc1nn(-c2ccccc2)c2c1C(c1ccc(C(C)C)cc1)N1C(=N2)N(Cc2ccccc2)c2ccccc21` (centres undefined), the Inhibition in the assay on Plasmodium falciparum [1] was found to be 95%; in the assay on Plasmodium falciparum [2] it was 37%; in the assay with HepG2, 7%.

Consider `CCOC(=O)C1=C(C)NC(C)=C(C(=O)OCC)C1(C(=O)OCc1ccccc1)c1cccc(C(F)(F)F)c1`, for which the Inhibition in the assay on Plasmodium falciparum [1] was 88%; with Plasmodium falciparum [2], 60%; with HepG2, 0%.

For `Cc1nc2ccc3ccc(CNc4ccc5c(c4)CN([C@@H](CCC(=O)O)C(=O)O)C5=O)cc3c2c(=O)[nH]1` [OSI-7904], the Inhibition came out at 94% in the assay with Plasmodium falciparum [1], 95% in the assay with Plasmodium falciparum [2] and 41% with HepG2.

For the compound `CS(=O)(=O)c1cccc(-c2cnc3[nH]cc(-c4ccc(C(=O)O)cc4)c3c2)c1`, the Inhibition with Plasmodium falciparum [1] was determined as 99%; in the assay on Plasmodium falciparum [2], 100%; in the assay on HepG2 it was 6%.

For `CCCNc1ccc(-c2cc(C(N)=O)c3[nH]cc(C4CCN(S(=O)(=O)CC)CC4)c3c2)cn1.O=C(O)C(F)(F)F`, the Inhibition in the assay with Plasmodium falciparum [1] was 99%; in the assay on Plasmodium falciparum [2], 42%; in the assay on HepG2, 6%.

With `O=C(/C=C/c1ccc(Cl)c(Cl)c1)NCCCCCN1CCC(NC(=O)Nc2cc(Cl)ccc2Cl)CC1`, the Inhibition in the assay on Plasmodium falciparum [1] amounted to 99%; with Plasmodium falciparum [2], 31%; in the assay with HepG2, 99%.

In the case of `COc1ccc(Cl)cc1NC(=O)Nc1ccnc2ccccc12`, the Inhibition in the assay with Plasmodium falciparum [1] is 100%; in the assay with Plasmodium falciparum [2], 44%; in the assay with HepG2, 13%.

Turning to `CCCNC(=O)C1CCN(C(c2ccccc2)c2ccc(Cl)c(Cl)c2)CC1` (centres undefined), the Inhibition with Plasmodium falciparum [1] is reported as 90%; with Plasmodium falciparum [2], 90%; in the assay with HepG2, 15%.

For the compound `COc1cc2nc(NCC3CCN(C(=O)c4ccc(-c5ccc(C(=O)N(C)C)cc5C)cc4)CC3)nc(N)c2cc1OC`, the Inhibition with Plasmodium falciparum [1] was found to be 100%; in the assay on Plasmodium falciparum [2], 34%; in the assay with HepG2, 2%.

As to `COc1ccc(-c2nonc2NC(=O)c2cccc(C)c2)cc1OC`, the figures for the Inhibition with Plasmodium falciparum [1], in the assay on Plasmodium falciparum [2] and with HepG2 were 97%, 8% and 24%, respectively.

With `S=c1nc(-c2ccccc2)n2ccsc2n1`, the figures for the Inhibition in the assay on Plasmodium falciparum [1], in the assay on Plasmodium falciparum [2] and in the assay with HepG2 were 95%, 0% and 3%, respectively.

In the case of `O=C(NCc1cccc(Cl)c1)c1ccc(CNC2CCN(Cc3ccccc3)CC2)cc1.O=C(O)C(F)(F)F`, the Inhibition came to 100% in the assay with Plasmodium falciparum [1], 50% with Plasmodium falciparum [2] and 13% in the assay with HepG2.

The values are drawn from ChEMBL document CHEMBL1157539, “Thousands of chemical starting points for antimalarial lead identification” (Nature, 2010).
